Records with an inconclusive call do not appear. The source made the active and inactive calls. Unless noted, calls come from the whole dose curve; as a rule, active = well fitted curve in the direction sought with a large enough effect; inconclusive = small, poorly fitted or top-dose-only effect, or another doubt; inactive = no such curve, though single readings can be large; an effect the other way counts as inactive or inconclusive.
Experiments:
[1] = qHTS assay for small molecule agonists of the antioxidant response element (ARE) signaling pathway (AID 651741; active = well fitted activation curve with a large enough effect in the signal ratio; the % refers to the signal ratio; note: potency is the fitted concentration of half-maximal effect); details: HepG2 ARE-bla reporter, beta-lactamase FRET ratio, 16 h
In short: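 Quantitative HTS in HepG2 cells stably expressing an ARE-beta-lactamase reporter; 16 h compound exposure at 37 C, followed by 2 h room-temperature incubation with LiveBLAzer B/G FRET substrate and fluorescence measurement.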

[2] = qHTS assay for small molecule activators of the p53 signaling pathway (AID 651743; active = well fitted activation curve with a large enough effect in the signal ratio, not every such curve was filed as active; the % refers to the signal ratio; note: % of control where 0% means no effect); details: HCT-116 p53RE-bla, beta-lactamase FRET ratio, 16 h; stronger effect = higher value
In short: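 Read-out is fluorescence intensity from the LiveBLAzer B/G FRET substrate, added for 2 hours at room temperature after HCT-116 p53RE-bla cells had been incubated with compounds for 16 hours at 37 C.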

[3] = qHTS assay for small molecule activators of the nuclear factor-kappa B (NF-kB) signaling pathway (AID 651749; active = well fitted activation curve with a large enough effect in the signal ratio; the % refers to the signal ratio; note: % of control where 0% means no effect); details: NF-kB-bla ME-180 cells, beta-lactamase FRET ratio, 16 h; stronger effect = higher value
In short: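 Readout: beta-lactamase reporter driven by an NF-kB response element, detected fluorescently as loss of FRET. Cells were the ME-180 line, treated 16 hr at 37C with pin-transferred compound.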

[4] = molecular target: Tumor necrosis factor (Homo sapiens) (UniProt P01375); assay: qHTS assay to identify small molecules that stimulate Tumor Necrosis Factor-alpha (TNF-alpha) secretion (AID 651757; active = well fitted curve in the direction sought with a large enough effect in the signal ratio; the % refers to the signal ratio; note: 0% is about no effect); details: Human cells, HTRF 665/615 ratio; series mostly up to 92.2 µM
Tumor necrosis factor (Homo sapiens), sequence (P01375 whole entry, looked up): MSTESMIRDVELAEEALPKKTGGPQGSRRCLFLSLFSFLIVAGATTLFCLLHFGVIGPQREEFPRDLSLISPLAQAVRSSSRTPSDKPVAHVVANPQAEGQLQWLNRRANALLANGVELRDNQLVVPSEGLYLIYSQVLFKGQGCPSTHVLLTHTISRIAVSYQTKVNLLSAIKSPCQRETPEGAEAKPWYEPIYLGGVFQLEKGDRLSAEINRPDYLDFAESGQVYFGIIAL
In short: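 THP-1 cells (3000/well) exposed to compounds 17 hrs at 37 C. Secreted TNF-alpha detected by HTRF with cryptate- and XL665-labeled anti-TNF-alpha antibodies after 3 hr at room temperature.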

[5] = qHTS assay to identify small molecules that stimulate interleukin-8 (IL-8) secretion (AID 651758; active = well fitted activation curve with a large enough effect in the signal ratio; the % refers to the signal ratio; note: 0% is about no effect); details: HTRF ratio (665/615); series mostly up to 92.2 µM
In short: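 Secreted IL-8 measured by TR-FRET sandwich (cryptate and XL665 antibodies) from THP-1 cells exposed to compound overnight (16 hrs, 37 C).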

[6] = qHTS assay for environmental chemicals that activate the Aryl hydrocarbon Receptor (AhR) signaling pathway (AID 651777); details: 1A2-DRE human hepatoma cells, luciferase, 24 h; stronger effect = higher value; note: % of control where 0% means no effect; nearly all actives have a fitted effect of over 15% in size
In short: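 Induction of CYP1A2 transcription through AhR is detected by luciferase in 1A2-DRE hepatoma cells. Compounds or DMSO act for 24 hr at 37 C before a 30 min One-Glo step at room temperature.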

[7] = molecular target: Peroxisome proliferator-activated receptor alpha (Homo sapiens) (UniProt Q07869); assay: qHTS assay for small molecule agonists of the peroxisome proliferator-activated receptor alpha (PPARalpha) signaling pathway (AID 651778); details: PathHunter PPARalpha complementation, chemiluminescence, 6 h; max response: stronger effect = higher value; note: potency is the fitted concentration of half-maximal effect; for max response: % of control where 0% means no effect
Peroxisome proliferator-activated receptor alpha (Homo sapiens), sequence (Q07869 whole entry, looked up): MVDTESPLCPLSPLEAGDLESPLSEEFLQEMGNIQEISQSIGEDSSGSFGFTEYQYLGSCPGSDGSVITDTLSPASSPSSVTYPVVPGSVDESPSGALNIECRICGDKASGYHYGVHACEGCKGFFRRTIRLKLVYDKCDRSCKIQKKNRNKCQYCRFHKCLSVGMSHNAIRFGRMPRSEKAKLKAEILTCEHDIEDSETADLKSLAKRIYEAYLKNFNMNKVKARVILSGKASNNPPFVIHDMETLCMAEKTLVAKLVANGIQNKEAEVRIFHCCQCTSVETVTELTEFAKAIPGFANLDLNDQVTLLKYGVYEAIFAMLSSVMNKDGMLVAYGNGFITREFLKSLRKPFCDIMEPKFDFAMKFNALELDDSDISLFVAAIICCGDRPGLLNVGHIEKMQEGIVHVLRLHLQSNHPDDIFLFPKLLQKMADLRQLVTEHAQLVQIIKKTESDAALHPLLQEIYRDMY
In short: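 Chemiluminescence from complemented enzyme reported PPARalpha activation in cells after 6 hr of compound treatment at 37 C. The detection reagent was incubated for 60 min at room temperature, and compounds were scored as agonists.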

[8] = Cell Proliferation Assay against the HBL1 Cell Line (AID 651646); details: HBL1 DLBCL cells; at 46.1 µM (top of the series);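 note: cells exposed to compound for 48 h before reading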
In short: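 Luminescent ATP read-out (CellTiter-Glo) after 48 h compound exposure of HBL1 cells at 37 °C; percent activity was scaled between DMSO as 100% and 9.2 uM bortezomib (final) as 0%.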

[9] = Cell Proliferation Assay against the TMD8 Cell Line (Caspase readout at 16 hrs) (AID 651712); details: TMD8 lymphoma cells, caspase activation luminescence; note: potency is the fitted concentration of half-maximal effect
In short: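 Apoptotic response of TMD8 cells was judged from caspase 3/7 activation following a 16 hour compound incubation at 37 °C. Luminescent signal was converted to percent activity, with DMSO set as 0% and 9.2 uM final bortezomib as 100%.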

[10] = Cell Proliferation Assay against the TMD8 Cell Line (Caspase readout at 8 hrs) (AID 651713); details: TMD8 lymphoma cells, caspase activation luminescence; series mostly up to 46.1 µM; note: potency is the fitted concentration of half-maximal effect
In short: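 TMD8 cells in RPMI plus 5% FBS were treated with compound for 8 h at 37C. Caspase 3/7 activation was read by Caspase-Glo luminescence. Percent activity was scaled from DMSO (0%) to 9.2 uM bortezomib final (100%).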

## Cc1cc(O)c2c(c1)C(=O)c1cccc(O)c1C2=O
[1]
  Potency: 26.6 µM (active)
[2]
  activation: -1.77% (inactive)
[3]
  activation: -0.078% (inactive)
[4]
  outcome: inactive
[5]
  outcome: inactive
[6]
  activation: 0.266% (inactive)
[7]
  max response: -1.41% (inactive)

## O=C1c2cccc(O)c2C(=O)c2c(O)cc(CO)cc21
[2]
  activation: 6.22% (inactive)
[6]
  activation: 2.38% (inactive)
[7]
  max response: -2.01% (inactive)

## COc1cc(C)c(Sc2cnc(NC(=O)c3ccc(CNC(C)C(C)(C)C)cc3)s2)cc1C(=O)N1CCN(C(C)=O)CC1 (stereo not drawn)
[8]
  viability, percent of control: 12.9%

## C[C@]12CC[C@@H]3c4ccc(O)cc4CC[C@H]3[C@H]1CC[C@H]2O
[2]
  activation: 13.4% (inactive)
[6]
  activation: 2.62% (inactive)
[7]
  max response: -1.17% (inactive)

## Cn1c(Nc2ccc(C(F)(F)F)cc2)nc2cc(Oc3ccnc(-c4ncc(C(F)(F)F)[nH]4)c3)ccc21
[8]
  viability, percent of control: 33%
[9]
  Potency: 16.6 µM (active)
[10]
  Potency: inactive

## OC[C@@H](O)[C@@H](O)[C@H](O)[C@@H](O)CO
[2]
  activation: -2.74% (inactive)
[3]
  activation: -0.0055% (inactive)
[6]
  activation: 0.287% (inactive)
[7]
  max response: -1.39% (inactive)

## COc1cc2c(cc1OC)[C@@H]1C(=O)c3ccc4c(c3O[C@@H]1CO2)C=CC(C)(C)O4
[8]
  viability, percent of control: 18.7%
[10]
  Potency: inactive

## N#Cc1ccc(COC[C@H]2O[C@@H](n3c(NCc4ccc(Cl)c(Cl)c4)nc4c(N)ncnc43)[C@@H](O)[C@@H]2O)cc1
[8]
  viability, percent of control: 17.4%
[10]
  Potency: 29.6 µM (active)

## CC(C=CC1=C(C)CCCC1(C)C)=CC=CC(C)=CC(=O)Nc1ccc(O)cc1
[2]
  activation: 0.252% (inactive)
[6]
  activation: -5.07% (inactive)
[7]
  Potency: 8.91 µM (active)

— PubChem BioAssay (NCATS)
